Assay results taken from PubChem BioAssay (NCI).
Where “and” joins values, the source holds several entries; their conditions need not be identical. Equal entries are not always repeated. About 79,000 compounds went through this panel and 15% of them were active in at least one assay; those are over-represented in the sample as a whole. Calls of active or inactive are those of the source. Cut-off read from the data, not from the text of the source: active = growth inhibition above about 70%; inactive = the rest.

Tests used:
[1] = NCI Yeast Anticancer Drug Screen. Data for the rad50 strain (AID 155);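 note: 0% = growth of vehicle-only cultures of the same strain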; details: S. cerevisiae rad50 strain growth inhibition; at 50.0 µM; active compounds read high
In short: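 Readout: growth inhibition relative to vehicle-treated cultures. Compound exposure was carried out in a genetically defined yeast strain deficient in DNA damage repair.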

[2] = NCI Yeast Anticancer Drug Screen. Data for the mec2-1 strain (AID 157); details: S. cerevisiae mec2-1 strain, at 50.0 µM, active compounds read high
In short: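 Each compound was tested on mec2-1 yeast, a strain altered in DNA damage repair or cell cycle control. Growth inhibition is reported relative to vehicle.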

[3] = NCI Yeast Anticancer Drug Screen. Data for the sgs1 mgt1 strain (AID 161);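 note: 0% = growth of cultures given vehicle only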; details: S. cerevisiae sgs1 mgt1 strain, at 50.0 µM, active compounds read high
In short: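 Test agents were incubated with a DNA-repair-mutant yeast strain. Growth was then read and compared against vehicle-treated controls.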

[4] = NCI Yeast Anticancer Drug Screen. Data for the cln2 rad14 strain (AID 165);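 note: 0% = growth equal to vehicle treated cultures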; details: S. cerevisiae cln2 rad14 strain, at 50.0 µM, active compounds read high
In short: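 Test compounds were added to cln2 rad14 yeast cultures; inhibition of growth was then determined by comparison with vehicle treatment.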

[5] = NCI Yeast Anticancer Drug Screen. Data for the bub3 strain (AID 167); details: S. cerevisiae bub3 mutant strain, at 50.0 µM, active compounds read high
In short: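 Readout: yeast growth inhibition, expressed relative to vehicle-only wells. The test organism is a mutant strain from a panel with lesions in DNA repair or checkpoint genes.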

[6] = NCI Yeast Anticancer Drug Screen. Data for the mlh1 rad18 strain (AID 175); details: S. cerevisiae mlh1 rad18 strain growth inhibition; at 50.0 µM; active compounds read high
In short: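 Inhibition values reflect reduced growth of mutant yeast versus vehicle-treated controls following compound exposure; the mutations affect DNA damage repair.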

Measured: growth inhibition

[CH3][Sn]([c]1ccccc1)[c]1ccccc1
inactive: [1] -4.15% | [2] 2.5% | [3] 2.45% | [4] -11% | [5] 1.2% | [6] -21.4%

COc1ccc(C(=O)O)cc1OC
inactive: [1] -0.25% | [2] 9.45% | [3] -18.8% | [4] 7.4% | [5] -9.5% | [6] 5%

Cc1ccc(N)c(C)c1
inactive: [1] -2.05% | [2] -5.65% | [3] -1.5% | [4] -3.8% | [5] 3.2% | [6] -13.2%

O=C(Cc1ccccc1)OC1CCCC1
inactive: [1] 14.6% | [2] -4.6% | [3] -7.15% | [4] -39% | [5] -3.3% | [6] 19%

O=C(O)C(C(=O)O)P(=S)(S)c1ccccc1 (stereo not given)
inactive: [1] -2.1% | [2] 8.6% | [3] -2.75% | [4] 1.15% | [5] 35.3% | [6] 14.5%

O=C1OP2(c3ccccc3)(OC(=O)c3ccccc32)c2ccccc21
inactive: [1] 18.6% | [2] 16.2% | [3] 20.4% | [4] -20.3% | [5] -18.5% | [6] 14.3%

COC(=O)C(Cl)CCl (stereo not given)
inactive: [1] 2.45% and 39.4% | [2] 15.3% and 6.15% | [3] -9.05% and 16% | [4] -23.2% and -34.7% | [5] -2.3% and 15.8% | [6] -20.8% and 25.7%

N#CCc1ccccc1
inactive: [1] 8.5% and -45.5% | [2] 17.6% and 3.2% | [3] -7.35% and -21.4% | [4] 13.7% and 5.6% | [5] 15.4% and -1.05% | [6] 4.85% and -6.65%

O=C(O)c1cc(C(=O)O)cc(S(=O)(=O)F)c1
inactive: [1] 13.5% | [2] 3.75% | [3] 19.6% | [4] 10.6% | [5] -4.05% | [6] 7.5%

[Fe+5].[O-][Cl+3]([O-])([O-])O.[O-]c1ccccc1C=NCCN1CC1.[O-]c1ccccc1C=NCCN1CC1
inactive: [1] 1.8% | [2] 16% | [3] 30.1% | [4] 0.3% | [5] 37% | [6] 22.2%

OP(=S)(OCc1ccccc1)OCc1ccccc1
inactive: [1] 18.9% | [2] 19.6% | [3] 5.95% | [4] -13.8% | [5] 17.9% | [6] 4.55%

CO/N=C1\CC(C)N2C(=O)C(C(C)C)NC(=O)C(NC(=O)c3c4nc5c(C(=O)NC6C(=O)NC(C(C)C)C(=O)N7C(C)CC(O)C7C(=O)N(C)CC(=O)N(C)C(C(C)C)C(=O)OC6C)ccc(C)c5oc-4c(C)c(=O)c3N)C(CO)OC(=O)C(C)N(C)C(=O)CN(C)C(=O)C12 (stereo not given)
inactive: [1] 23.1% | [2] -18.8% | [3] 9.35% | [4] 20% | [5] -3.9% | [6] 8.45%

C1CC2OC2CC1C1CO1 (stereo not given)
inactive: [1] -0.4% | [2] -3% | [3] 4.7% | [4] -8.4% | [5] -17.1% | [6] -17.9%

CN(C)c1ccc(SC(Cl)(Cl)Cl)cc1
inactive: [1] -0.95% | [2] -14.2% | [3] -0.1% | [4] -43.9% | [5] 3.4% | [6] -4.75%

C1CN1Sc1nc(SN2CC2)nc(SN2CC2)n1
inactive: [1] -1.35% | [2] -5.55% | [3] 19.7% | [4] -73% | [5] 11.8% | [6] 27.3%

CCCCCCCCCCCCCCC[As](=O)(O)CCCCCCCCCCCCCCC
inactive: [1] 21.8% | [2] 0.75% | [3] 11.9% | [4] 8.45% | [5] 6.75% | [6] 12.9%

c1ccc2c(c1)CCNC2
inactive: [1] 21.8% | [2] 13.2% | [3] 19% | [4] 5.15% | [5] -0.55% | [6] 24.4%

O=C(N1CCCC1)C1(c2cccc(Cl)c2)CCNCC1
inactive: [1] -26.1% | [2] -53% | [3] -16.2% | [4] 0.25% | [5] -28.1% | [6] -20.7%

CCOP(=O)(CCBr)Oc1ccc([N+](=O)[O-])cc1 (stereo not given)
inactive: [1] -17.9% | [2] 11.8% | [3] -16.4% | [4] -2.6% | [5] 7.3% | [6] -20%

CCCC(=O)OCC[N+](C)(C)C
inactive: [1] -1.35% and 12.7% | [2] -21.9% and -18.6% | [3] -10.7% and 25.4% | [4] 18.9% and 5.95% | [5] -12.1% and 6.6% | [6] 4.05% and 18.2%

O=P(O)(O)CCCP(=O)(O)O.[Zn+2]
inactive: [1] -10.9% | [2] -27.4% | [3] -7.05% | [4] -6.1% | [5] -12.7% | [6] 29.1%

Cc1nn(C)pc1P(C)(=S)n1nc(N(C)C)np1 (stereo not given)
inactive: [1] -2.65% | [2] -19.1% | [3] 0.65% | [4] 0.2% | [5] -7.55% | [6] -7.75%

[CH3][Sn]([CH3])([n]1cnc2ccccc21)[n]1cnc2ccccc21
inactive: [1] 0.85% | [2] 9.9% | [3] 12.2% | [4] -4.85% | [5] 0.1% | [6] -3.45%

Cc1ccc(-n2cnc3c(N(CCCl)CCCl)ncnc32)cc1
inactive: [1] 10.3% | [2] 0.55% | [3] -1.45% | [4] 5.55% | [5] 23.5% | [6] -3.15%

CC[C@H]1CN2CCc3c([nH]c4ccccc34)[C@@H]2C[C@@H]1/C(=C/OC)C(=O)OC (tested in a mixture with another compound)
inactive: [1] -23.2% | [2] -25.6% | [3] -24.6% | [4] 3.6% | [5] -32.9% | [6] -13.9%

N.N.N.O=N[O-].O=N[O-].O=N[O-].[Co+3]
inactive: [1] -2.05% | [2] 9.65% | [3] -6.25% | [4] 18.6% | [5] 6.5% | [6] -10.4%

CC(=O)C1C(c2ccccc2)C2(C)OC(=O)C(C#N)C12C (stereo not given)
inactive: [1] -17.6% | [2] 18.9% | [3] 9% | [4] 32.3% | [5] 21.8% | [6] 33.2%

O=C(NCP(=O)(O)O)c1cccnc1
inactive: [1] -10.7% and -6.8% | [2] -29.5% and -10.8% | [3] -4.9% and 6.8% | [4] -37.6% and -25.1% | [5] -32.8% and -6.75% | [6] 2.85% and -10.2%

CN1CCC(OC(=O)Oc2ccccc2)(c2ccccc2)CC1
inactive: [1] 1.6% | [2] 9.6% | [3] 3.95% | [4] 33.7% | [5] 48.5% | [6] -6.65%

CC(C)=NNC1=NC(CC(C)C)P(=O)(NCCCCNP2(=O)SC(NN=C(C)C)=NC2CC(C)C)S1 (stereo not given)
inactive: [1] -5.25% | [2] 17.5% | [3] 11.1% | [4] -18.2% | [5] -11.3% | [6] 6.15%

CN(C)C(=O)Oc1c(Cl)cc(S(=O)(=O)F)cc1Cl
inactive: [1] 26.4% | [2] 0.8% | [3] 12.7% | [4] 12.8% | [5] 2.65% | [6] 12.4%

CN(C)C1COC2Cc3ccccc3C1O2 (stereo not given)
inactive: [1] -25.6% and -13.6% | [2] -26.2% and -9.45% | [3] -3.65% and 1.7% | [4] -22.4% and 3.5% | [5] -0.15% and -8.75% | [6] -77.4% and -90.5%

CC12CC(=O)C3C(CCC4CC=CCC43C)C1CCC2=O (stereo not given)
inactive: [1] 22.1% | [2] -12.5% | [3] 28.1% | [4] 5.8% | [5] 10% | [6] 24.5%

Cc1ccc2c(O)c3c(cc2c1)C(=O)c1c2c(cc(O)c1C3=O)C1(C)OC(O2)C(O)C(N(C)C)C1O (stereo not given)
active: [1] 86.7% | [2] 87.9% | [3] 90.9% | [4] 87.7% | [5] 87.8% | [6] 85.5%

COc1ccc2nc3cc(Cl)ccc3c(NCCCSCCCl)c2n1
active: [1] 95.4% | [2] 80% | [3] 94.3% | [4] 78.4% | [5] 71.3% | [6] 92.2%
